The text below walks through data of PubChem BioAssay (Tox21).

Values without a mark were called inactive. Inconclusive results are not listed. Activity calls are given as the source filed them. Unless noted, the call rests on the fitted dose curve.

Test [1] can be described thus: qHTS assay to identify small molecule antagonists of the estrogen receptor beta (ER-beta) signaling pathway - cell viability counter screen (AID 1259382; active means well fitted curve in the direction sought with a large enough effect in the repeat runs; an effect the other way counts as inactive or inconclusive;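 further: HEK293T cells carrying ER-beta-UAS-bla reporter stimulated with estradiol; series mostly up to about 92 µM; nearly all actives have a fitted effect of over 55% in size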). An outline of the steps: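 ER-beta-UAS-bla HEK293T cells (2,000/well, 2% charcoal-stripped FBS) were pre-incubated 6 hr at 37C, then given compound plus 1nM final 17-beta-estradiol for 16 hr. Viability was read in the same wells by CellTiter-Glo luminescence after 30 min at room temperature.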

Test [2] deals with Estrogen receptor (Homo sapiens) (UniProt P03372). The test can be described thus: qHTS assay to identify small molecule agonists of the estrogen receptor alpha (ER-alpha) signaling pathway in the presence of an antagonist (AID 1259383). Further: top concentration of the series differs between compounds; nearly all actives have a fitted effect of over 15% in size. Summed up: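 VM7Luc4E2 cells (endogenous full-length ER-alpha, 4×ERE-luciferase) were precultured 5 days in phenol red-free medium with 10% charcoal-stripped FBS, given 10.0nM ICI-182,780 (final), then treated with compounds at 15 concentrations for 22hr at 37C; luminescence read with ONE-Glo.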
For orientation: qHTS replaces the single test concentration by a dilution series.

A short description of test [3]: qHTS assay to identify small molecule agonists or antagonists of the thyroid stimulating hormone receptor (TSHR) signaling pathway - wild type cell line counter screen (AID 1259384). An outline of the steps: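 Wild-type HEK293 cells were plated 18 h at 37 C/5% CO2, pin-dosed with compound plus Ro20-1724 medium, held 30 min at room temperature, then given cAMP-d2 and anti-cAMP-cryptate; fluorescence was read after 1 h. Fifteen concentrations, triplicate.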

Test [4] has as its target Thyrotropin receptor (Homo sapiens) (UniProt P16473). Description: qHTS assay to identify small molecule antagonists of the thyroid stimulating hormone receptor (TSHR) signaling pathway (AID 1259385). Further: nearly all actives have a fitted effect of over 20% in size. An outline of the steps: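 TSHR-HEK293 cells were plated and held 18 h at 37C/5% CO2, then given compound plus Ro20-1724 and stimulated with TSH at 1.5 ng/mL final. After 30 min at room temperature, cAMP was detected with cAMP-d2/anti-cAMP-cryptate (1 h) by fluorescence.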

A short description of test [5]: qHTS assay to identify small molecule agonists of the estrogen receptor alpha (ER-alpha) signaling pathway in the presence of an antagonist - cell viability counter screen (AID 1259386; active means well fitted curve in the direction sought with a large enough effect in the repeat runs; an effect the other way counts as inactive or inconclusive;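 further: series mostly up to about 92 µM; cells exposed to compounds for 22 h at 37 °C before the viability read; nearly all actives have a fitted effect of over 30% in size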). Summed up: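 VM7Luc4E2 cells (endogenous full-length ER-alpha, 4×ERE-luciferase) were held 5 days in phenol red-free medium with 10% charcoal-stripped FBS, plated, then given 10.0nM ICI-182,780 and compounds at 15 concentrations for 22hr at 37C; viability read by CellTiter-Fluor fluorescence.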

Test [6] concerns the target Progesterone receptor (Homo sapiens) (UniProt P06401). Description: qHTS assay to identify small molecule agonists of the progesterone receptor (PR) signaling pathway (AID 1346784). Further: nearly all actives have a fitted effect of over 30% in size. Further: potency means the concentration at half of the fitted maximal effect. An outline of the steps: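 Agonist qHTS: compounds pinned onto 3,000 PR-UAS-bla HEK 293T cells per well in charcoal-stripped serum medium, 16hr at 37C, then beta-lactamase activity measured by LiveBLAzer FRET fluorescence after 2 hours at room temperature.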

Test [7] shares this target. The test can be described thus: qHTS assay to identify small molecule antagonists of the progesterone receptor (PR) signaling pathway (AID 1346795; active means well fitted inhibition curve with a large enough effect in the signal ratio in the repeat runs, not every such curve was filed as active; the % refers to the signal ratio). An outline of the steps: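 Antagonist mode with agonist R5020 at 1 nM final and 16 hr incubation at 37C. Reporter was beta-lactamase driven by UAS in HEK293T (PR-UAS-bla), 2% charcoal-stripped serum; signal from LiveBLAzer FRET substrate, 2 hr at room temperature.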

Test [8] can be described thus: qHTS assay to identify small molecule agonists of the progesterone receptor (PR) signaling pathway - cell viability counter screen (AID 1346799). Further: nearly all actives have a fitted effect of over 45% in size. Summed up: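 Cytotoxicity measured by CellTiter-Glo luminescence (30 min, RT) in the same wells as the PR beta-lactamase agonist read. Those HEK293T cells had 16 h compound treatment at 37 C in 2% charcoal-stripped FBS medium.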

The nature of test [9]: qHTS assay to identify small molecule antagonists of the progesterone receptor (PR) signaling pathway - cell viability counter screen (AID 1346798; active means well fitted curve in the direction sought with a large enough effect in the repeat runs; an effect the other way counts as inactive or inconclusive; further: series mostly up to about 92 µM; nearly all actives have a fitted effect of over 50% in size). An outline of the steps: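 Cytotoxicity read as CellTiter-Glo luminescence (30 min, room temperature) in the same wells as the beta-lactamase readout. HEK293T PR-UAS-bla cells in charcoal-stripped 2% FBS received compound and R5020, then 16 h at 37C, 5% CO2.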
On the % scale 0 is the no-effect control and ±100 the full control effect.

Sequence of Estrogen receptor (Homo sapiens) (P03372 whole entry, looked up): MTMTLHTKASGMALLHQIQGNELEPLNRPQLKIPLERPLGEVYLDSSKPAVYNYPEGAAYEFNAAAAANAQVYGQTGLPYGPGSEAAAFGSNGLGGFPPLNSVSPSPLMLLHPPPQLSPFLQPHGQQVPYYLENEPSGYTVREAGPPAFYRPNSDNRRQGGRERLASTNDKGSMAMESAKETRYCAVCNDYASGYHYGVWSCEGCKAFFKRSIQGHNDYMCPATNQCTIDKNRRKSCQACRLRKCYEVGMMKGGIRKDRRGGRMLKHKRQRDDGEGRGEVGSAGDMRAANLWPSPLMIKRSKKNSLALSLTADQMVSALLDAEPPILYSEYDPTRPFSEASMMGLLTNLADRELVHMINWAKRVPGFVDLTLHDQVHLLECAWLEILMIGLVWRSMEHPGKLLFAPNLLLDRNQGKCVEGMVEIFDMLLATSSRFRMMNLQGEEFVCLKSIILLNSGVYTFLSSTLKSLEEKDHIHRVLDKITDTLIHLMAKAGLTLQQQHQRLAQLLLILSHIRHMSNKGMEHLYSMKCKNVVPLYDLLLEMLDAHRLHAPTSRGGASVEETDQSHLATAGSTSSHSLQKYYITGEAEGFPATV
Sequence of Progesterone receptor (Homo sapiens) (P06401 whole entry, looked up): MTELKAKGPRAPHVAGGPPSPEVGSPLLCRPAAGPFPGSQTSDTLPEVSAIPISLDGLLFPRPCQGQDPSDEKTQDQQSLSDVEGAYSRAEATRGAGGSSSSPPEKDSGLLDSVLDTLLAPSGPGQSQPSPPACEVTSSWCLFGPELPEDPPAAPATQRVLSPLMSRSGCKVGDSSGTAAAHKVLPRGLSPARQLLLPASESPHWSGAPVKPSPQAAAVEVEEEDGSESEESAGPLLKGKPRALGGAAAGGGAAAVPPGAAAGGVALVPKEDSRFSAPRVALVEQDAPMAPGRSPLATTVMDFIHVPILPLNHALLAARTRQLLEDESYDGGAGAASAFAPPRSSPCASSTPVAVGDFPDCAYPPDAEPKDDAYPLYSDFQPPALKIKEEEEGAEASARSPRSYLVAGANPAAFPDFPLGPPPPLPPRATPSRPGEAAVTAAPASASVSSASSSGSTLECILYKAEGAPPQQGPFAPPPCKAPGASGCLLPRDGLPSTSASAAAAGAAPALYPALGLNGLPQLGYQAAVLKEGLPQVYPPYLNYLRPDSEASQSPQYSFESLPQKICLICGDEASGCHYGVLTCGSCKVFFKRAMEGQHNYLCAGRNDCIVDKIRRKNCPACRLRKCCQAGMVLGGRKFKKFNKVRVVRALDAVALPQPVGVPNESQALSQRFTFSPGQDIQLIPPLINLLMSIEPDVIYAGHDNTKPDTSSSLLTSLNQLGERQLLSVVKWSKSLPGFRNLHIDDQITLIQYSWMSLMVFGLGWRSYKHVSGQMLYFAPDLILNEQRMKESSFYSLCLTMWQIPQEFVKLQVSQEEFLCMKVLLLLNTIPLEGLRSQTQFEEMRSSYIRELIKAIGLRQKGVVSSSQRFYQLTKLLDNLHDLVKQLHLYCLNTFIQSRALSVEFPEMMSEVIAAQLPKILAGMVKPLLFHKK
Sequence of Thyrotropin receptor (Homo sapiens) (P16473 whole entry, looked up): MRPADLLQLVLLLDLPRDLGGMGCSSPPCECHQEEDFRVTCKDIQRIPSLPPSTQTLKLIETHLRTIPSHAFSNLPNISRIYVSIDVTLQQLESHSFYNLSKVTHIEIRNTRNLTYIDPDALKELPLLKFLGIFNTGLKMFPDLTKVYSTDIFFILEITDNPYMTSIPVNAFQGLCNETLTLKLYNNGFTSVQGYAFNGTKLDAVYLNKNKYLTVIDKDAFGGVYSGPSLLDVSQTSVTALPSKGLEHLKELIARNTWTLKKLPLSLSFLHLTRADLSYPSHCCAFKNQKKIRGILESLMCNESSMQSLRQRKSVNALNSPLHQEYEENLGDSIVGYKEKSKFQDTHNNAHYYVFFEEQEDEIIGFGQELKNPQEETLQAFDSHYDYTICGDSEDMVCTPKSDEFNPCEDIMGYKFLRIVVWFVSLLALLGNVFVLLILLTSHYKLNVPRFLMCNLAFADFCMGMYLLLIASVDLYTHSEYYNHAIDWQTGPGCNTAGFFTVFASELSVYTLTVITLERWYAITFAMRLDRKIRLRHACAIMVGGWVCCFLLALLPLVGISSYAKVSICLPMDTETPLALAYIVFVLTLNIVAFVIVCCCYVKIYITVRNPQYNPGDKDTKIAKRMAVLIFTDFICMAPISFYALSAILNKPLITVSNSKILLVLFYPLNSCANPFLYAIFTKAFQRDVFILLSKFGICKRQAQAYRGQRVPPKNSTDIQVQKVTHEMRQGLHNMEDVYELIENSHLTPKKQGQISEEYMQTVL

Take `OCCCCCCCl`: the call in [1], in test [2], in test [3] and in [4] was inactive. Further, the Potency result in [5], in test [6], in test [7] and in test [8] was “inactive” throughout.
Take `O=c1[nH]c(=O)c2[nH]c(=O)[nH]c2[nH]1`: the activity change, negative = cytotoxicity was 3.94% [at 8.39 µM] in test [1], 1.17% [at 8.39 µM] in test [5] and -1.97% [at 8.39 µM] in [8]. The activation in test [2] is 0.0928% [at 8.39 µM]; in test [6], -0.558% [at 8.39 µM]. The cAMP activity change in [3] is -3.72% [at 8.39 µM]. In addition, the activity change, negative = inhibition in test [4] is 0.717% [at 8.39 µM]; in test [7], 0.247% [at 8.39 µM].
In the case of `O=C(/C=C/c1ccccc1)NCCO`, the compound was classed as inactive in test [1], in test [2], in test [3] and in test [4]. The Potency result in test [5], in test [7] and in test [9] was “inactive” throughout.
`Cc1ccccc1C`: the compound was called inactive in test [1] and in test [2]. Also, the Potency entry in test [5], in [6], in test [7] and in test [9] was “inactive” in each case.
Consider `F[Si-2](F)(F)(F)(F)F`, for which the outcome in test [1], in test [2], in test [3] and in test [4] was inactive. The Potency entry in test [5], in test [6], in test [7] and in test [8] was “inactive” throughout.
Consider `C[Si]1(C)N[Si](C)(C)N[Si](C)(C)N1`, for which the compound was classed as inactive in test [1] and in test [2]. Also, the Potency result in test [5], in test [6] and in test [7] was “inactive” throughout.
On to `O=C(COCCOCCOCC(=O)Nc1c(I)cc(I)c(C(=O)O)c1I)Nc1c(I)cc(I)c(C(=O)O)c1I`, for which the result in test [1], in test [2], in test [3] and in [4] was inactive. For the same compound, the Potency entry in test [5], in test [6], in test [7] and in [8] was “inactive” each time.
On to `O=S(=O)(O)CCO`, for which the call in [1], in test [2], in [3] and in test [4] was inactive. Also, the Potency entry in [5], in test [7] and in [8] was “inactive” in each case. Besides, the Potency in test [6] was 49.2 µM (active).
On to `CC(=O)OC(C)c1ccccc1` (stereo unspecified), for which the outcome in test [1], in test [2], in test [3] and in test [4] was inactive. Besides, the Potency result in [5], in [6], in test [7] and in [8] was “inactive” each time.
For the compound `N#CCCOCCOCCC#N`, the call in test [1], in test [2], in [3] and in test [4] was inactive. The Potency entry in test [5], in test [6], in test [7] and in test [8] was “inactive” in each case.
As for `O=C(O)c1c(Cl)ccc(Cl)c1Cl`, the result in [1], in test [2], in [3] and in test [4] was inactive. Also, the Potency result in test [5], in test [6], in test [7] and in test [8] was “inactive” each time.
As for `CC(C)CCO`, the result in test [1], in test [2], in test [3] and in test [4] was inactive. Besides, the Potency entry in [5], in [6], in [7], in test [9] and in test [8] was “inactive” in each case.
As to `CC(Cl)COP(=O)(OCC(C)Cl)OCC(C)Cl` (stereo unspecified), the result in [1], in test [2], in test [3] and in [4] was inactive. The Potency result in test [5], in [6] and in test [8] was “inactive” throughout.
As to `CCc1nccnc1C`, the compound was classed as inactive in test [1], in test [2], in test [3] and in test [4]. In addition, the Potency entry in test [5], in test [6], in [9] and in [8] was “inactive” throughout.
As for `CCN(CCO)c1cccc(C)c1`, the result in test [1], in test [2], in [3] and in test [4] was inactive. The Potency entry in test [5], in test [6] and in test [9] was “inactive” throughout.
As to `Cc1nc(C)nc(N2C[C@@H](C)N(c3ccnc([C@@H](C)O)n3)[C@@H](C)C2)n1`, the result in test [1], in [2], in test [3] and in test [4] was inactive. Also, the Potency result in test [5], in test [6], in test [9] and in test [8] was “inactive” in each case.
For the compound `CCCCC(=O)N(C)C`, the call in test [1], in [2], in test [3] and in test [4] was inactive. For the same compound, the Potency result in [5], in [6] and in test [8] was “inactive” throughout.
As to `Cc1nc([N+](=O)[O-])cn1-c1ccc([N+](=O)[O-])cc1`, the compound was classed as inactive in test [1], in test [2], in [3] and in test [4]. Further, the Potency entry in test [5], in test [6], in test [7] and in [8] was “inactive” each time.
